Records with an inconclusive call do not appear. Activity calls are given as the source filed them. Calls come from the whole dose curve; as a rule, active = well fitted inhibition curve with a large enough effect; inconclusive = small, poorly fitted or top-dose-only effect; inactive = flat fitted curve, though single readings scatter. Peptide text beside a SMILES is read from it.
Test system: W2
Experiment: qHTS profiling for inhibitors of Plasmodium falciparum proliferation (AID 504749); note: nearly all actives have a fitted effect of over 60% in size;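 for activity, negative = inhibition: 0% = DMSO vehicle and full inhibition = artemisinin control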
Conditions: P. falciparum in erythrocytes, SYBR Green DNA, 72 h; series mostly up to 12.8 µM; activity, negative = inhibition: at the top concentration
How it was run: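 Quantitative HTS: compounds pinned into medium, infected erythrocytes added (0.3% parasitemia, 2.5% hematocrit), 72 h culture at 37 C under 5% CO2. Saponin/Triton lysis with SYBR Green I, overnight RT, then fluorescence read.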
Potency is the fitted concentration of half-maximal effect.

Row | Compound | activity, negative = inhibition | Potency
1 | CCC(C)C(=O)OC1CCC=C2C=CC(C)C(CCC3CC(O)CC(=O)O3)[C@@H]21 (some centres undefined) | 15.7% [at 28.7 µM] (inactive) | 
2 | C[C@]1(c2ccccc2)OC(C(=O)O)=CC1=O | 5.74% [at 28.7 µM] (inactive) | 
3 | CN1CC(=O)N=C1N | -3.03% [at 28.7 µM] (inactive) | 
4 | COC1C=CO[C@@]2(C)Oc3c(C)c(O)c4c(O)c(c(C=NN5CCN(C)CC5)c(O)c4c3C2=O)NC(=O)/C(C)=C\C=CC(C)C(O)[C@@H](C)C(O)C(C)[C@H](OC(C)=O)C1C (some centres undefined) |  | 0.12 µM (active)
5 | CC(=O)N[C@@H]1C(O)OC(CO)C(O)C1O (some centres undefined) | 5.48% [at 28.7 µM] (inactive) | 
6 | CCC(CCC(C)C1CCC2C3CC=C4CC(O)CC[C@@]4(C)C3CC[C@@]12C)C(C)C (some centres undefined) | 4.78% [at 28.7 µM] (inactive) | 
7 | O=C1OC(CO)C(O)C(O)C1O (centres undefined) | 9.17% [at 28.7 µM] (inactive) | 
8 | COc1ccc(CC(N)C(=O)NC2C(CO)OC(n3cnc4c(N(C)C)ncnc43)C2O)cc1 (centres undefined) |  | 0.338 µM (active)
9 | CCCC(=O)O[C@]1(C(=O)CO)CCC2[C@@H]3CCC4=CC(=O)CC[C@]4(C)C3C(O)C[C@]21C (some centres undefined) | -6.26% [at 28.7 µM] (inactive) | 
10 | COC(=O)C(Cc1ccccc1)NC(=O)C(N)CC(=O)O (stereo not drawn) (H-Asp-Phe-OMe; configuration not given here) | -2.71% [at 28.7 µM] (inactive) | 
11 | CC1(C)SC2C(N3C(=O)C(c4ccccc4)NC3(C)C)C(=O)N2C1C(=O)O (centres undefined) | -0.82% [at 28.7 µM] (inactive) | 
12 | CC1CCC(C(C)C)C(=O)C1 (centres undefined) | 15.5% [at 28.7 µM] (inactive) | 
13 | CC(=O)N[C@H](CC(C)C)C(=O)O | -12.8% [at 28.7 µM] (inactive) | 
14 | CC(C)C1CCC(C(=O)NC(Cc2ccccc2)C(=O)O)CC1 (centres undefined) | -1.09% [at 28.7 µM] (inactive) | 
15 | COc1ccc2cc(C(C)CO)ccc2c1 (centres undefined) | 0.898% [at 28.7 µM] (inactive) | 
16 | COc1ccc2cc1Oc1ccc(cc1)CC1c3c(cc4c(c3Oc3cc5c(cc3OC)CCN(C)C5C2)OCO4)CCN1C (centres undefined) |  | 1.9 µM (active)
17 | CNC1C(OC2C(O[C@@H]3C(O)C(O)[C@@H](N=C(N)N)C(O)C3N=C(N)N)OC(C)[C@@]2(O)CO)OC(CO)C(O)C1O (some centres undefined) | 3.47% [at 28.7 µM] (inactive) | 
18 | C[C@]12C=CC(=O)C=C1CCC1C2C(O)C[C@]2(C)C1CC[C@]2(O)C(=O)CO (some centres undefined) | 4.72% [at 28.7 µM] (inactive) | 
19 | CCOC(=O)C1=CC(OC(CC)CC)C(NC(C)=O)C(N)C1 (centres undefined) |  | 6.75 µM (active)
20 | CN(C)CCc1c[nH]c2ccc(CC3COC(=O)N3)cc12 (centres undefined) | -1.96% [at 28.7 µM] (inactive) | 
21 | OCC1O[C@H](OC2C(CO)O[C@@](O)(CO)C2O)C(O)C(O)C1O (some centres undefined) | 11.5% [at 28.7 µM] (inactive) | 
22 | CC1(C)OC2CO[C@]3(COS(N)(=O)=O)OC(C)(C)OC3C2O1 (some centres undefined) | 1.07% [at 28.7 µM] (inactive) | 
23 | CN(C)CCCOC1C(C(O)CO)OC2OC(C)(C)O[C@@H]21 (some centres undefined) | 13.3% [at 28.7 µM] (inactive) | 
24 | COc1cc(C2c3cc4c(cc3C(O[C@@H]3OC5COC(c6cccs6)OC5C(O)C3O)C3COC(=O)C23)OCO4)cc(OC)c1O (some centres undefined) |  | 1.2 µM (active)

— PubChem BioAssay (NCATS)
